Assay results reported in PubChem BioAssay AID624263 (National Center for Advancing Translational Sciences (NCATS), 2012).
About 820 (0.2%) of roughly 410,000 compounds were called active. Not shown: some 2% with an inconclusive outcome. The entries come from a sample that favours actives as a whole. Values without a mark were called inactive. Calls follow the shape of the dose curve; as a rule, active = well fitted activation curve with a large enough effect; inconclusive = small, poorly fitted or top-dose-only effect; inactive = flat fitted curve, though single readings scatter; cell line not stated here.

Assay: A Quantitative High throughput Screen to Identify Chemical Modulators of PINK1 Expression; also: nearly all actives have a fitted effect of over 65% in size; as to activation (PINK1 increase): % of control where 0% means no effect
Details: PINK1 immunofluorescence, high-content cytometry, 24 h; series mostly up to 76.6 µM; activation (PINK1 increase): at the top concentration
Excerpt: The overall goal of this project is to develop new tools for understanding and treating the mitochondrial basis for neurodegenerative disease such as Parkinson's disease (PD). The PINK1 campaign was developed from recent data pointing towards mitochondrial dysfunction as a major contributor to dopaminergic neuron loss. The discovery of PINK1/Parkin mediated mitophagy has highlighted the potential for mitochondrial quality control as a novel target for therapeutic intervention. […] A second aim of this project is the development of chemical probes to study the mechanics of mitochondrial quality control. As the PINK1/Parkin mitophagy pathway is a relative recent discovery, no specific chemical probes are available that modulate the process. Presently, only crude tools that cause nonspecific mitochondrial damage are available. To advance the understanding of mitophagy, specific, well characterized chemicals that target various steps of mitophagy regulation need to be developed. New chemical probes may have the ability to dynamically manipulate mitophagy in model organisms such as rodents and zebrafish, advancing our understanding of the process in development and disease. This HTS campaign seeks to discover an activator of PINK1 expression by modulation at the level of post-translational processing.
The PINK1 assay determines the amount and localization of PINK1 protein in a cell using a combination of immunofluorescence and cell staining. The goal of the assay is to determine small molecules that can increase the expression of Pink1 on or inside the cell's mitochondria (ideally without mitochondrial depolarization) using a stable cell line. Since PINK1 protein is rapidly degraded in un-perturbed cells, compounds that induce the enhancement of PINK1 protein expression are identified by determining PINK1 immunofluorescence in conjunction with a mitochondrial, cell, and nuclear marker post fixation. To facilitate rapid high content screening, the primary assay is run in a decision-based HTS mode where compound titration data collected by laser-scanning microplate cytometers is processed and only promising compound series are passed off for high content drill down.
1 Add cells to black, clear-bottom, low-base 1536-well plates 6 uL (250 cells/well)
2 Incubate in TC incubator (12 hours)
3 Pin compounds or DMSO controls 23 nL (5 concentrations per compound set)
4 Dispense CCCP to control columns
5 Incubate in TC incubator 24 hours
6 Aspirate media and fix cells (5 uL of fixative containing nuclear dye)
7 Incubate 15 minutes at RT
8 Wash in PBSTween (12 uL/well)
9 Wash in PBSTriton (12 uL/well)
10 Aspirate wash and add Blocking buffer (4 uL/well)
12 Aspirate block and add primary antibodies 3.5 (uL/well)
13 Incubate 12 hours at 10 degrees C
14 Wash in PBSTween-20 two times (12 uL/well)
15 Aspirate wash and add secondary antibodies (12 uL/well)
17 Wash in PBSTween (12 uL/well)
18 Wash in PBSTween with cell stain (12 uL/well)
19 Read plates on Acumen EX3 and determine Wells2Cells coordinates
Potency is read from the fitted curve at half-maximal effect.

Row | Compound | activation (PINK1 increase) | Potency
1 | O=C(CNS(=O)(=O)c1cccc(C(F)(F)F)c1)Nc1ccccc1F | – | 10 µM (active)
2 | COc1cc(-c2cccnc2)cc2c1OCCN(C(=O)Cc1csc(C)n1)C2 | 0.58% | –
3 | COCCCNC(=O)/C(C#N)=C/c1c(N2CCCCCC2)nc2ccccn2c1=O | 0.655% | –
4 | CC(=O)N1CCC(N(C(=O)Nc2ccc(Cl)cc2)C(C)C)CC1 | 0.539% | –
5 | Cc1oc(-c2cccc(NC(=O)c3ccccc3)c2)nc1CNC(=O)c1cnc2ccccn2c1=O | 0.787% | –
6 | CCOc1ccc2nc(N3CCCN(CCCn4cccn4)CC3)nc(C)c2c1 | -0.633% | –
7 | CCC1CN(CCNC(=O)c2cccc(C)n2)Cc2cc(OC)ccc2O1 (configuration not stated) | 0.509% | –
8 | O=C(CCN1Cc2ccccc2OC(c2ccccc2)C1)N[C@@H]1CS(=O)(=O)C[C@H]1O (some centres not stated) | -0.62% | –
9 | Cc1cc(C2=NNC(=Nc3ccc(S(=O)(=O)N4CCOCC4)cc3)SC2)c(C)n1CC1CCCO1 (configuration not stated) | – | 35.5 µM (active)
10 | COc1ccc(Oc2ncc3nc(-c4ccc(F)cc4)c(=O)n(C)c3n2)cc1 | -0.15% | –
11 | CCOC(=O)N1CCC(N2CCOc3ccc(CN4CCC(O)(c5cccnc5)CC4)cc3C2)CC1 | 0.385% | –
12 | COc1cc2nc(Cl)nc(NC3CC3)c2cc1OC | 1.67% | –
13 | COc1ccccc1-c1ccnc(-n2ncc(C(=O)NCCCN3CCOCC3)c2C)n1 | 0.284% | –
14 | Cc1ccc(C)c(NC(=O)C2CC(=O)N(C(C)C)C2)c1 (configuration not stated) | 1.52% | –
15 | CC(C)(C)C1CCC(NC(=O)c2cnn3c2NC(=C2CC2)C=C3C(F)F)CC1 (configuration not stated) | -0.21% | –
16 | COc1ccccc1C1CN(Cc2ccccc2O)Cc2ccccc2O1 (configuration not stated) | 0.0982% | –
17 | OC(COc1ccc(F)cc1Cl)CN1CCc2ccccc2C1 (configuration not stated) | 1.72% | –
18 | CC(C)C(=O)NC(C)c1nnc2n1CCN(Cc1cccc3ncccc13)CC2 (configuration not stated) | -0.848% | –
19 | Cn1cccc1C(=O)N1CCC2(CC1)CN(c1cccc(-c3ccccc3)c1)C2 | 0.654% | –
20 | CCN1CC=C2C(C#N)=C(N)C(C#N)(C#N)[C@H](c3ccoc3)[C@H]2C1 | – | 39.8 µM (active)
21 | COCC(=O)Nc1cc(C(=O)N2CCCC(c3ccccc3)CC2)c2c(c1)nc(-c1ccncc1)n2C (configuration not stated) | -0.433% | –
22 | COc1ccccc1CNc1cc(-c2ccccc2CN(C)C)ncn1 | 0.0313% | –
23 | Cc1ccc(CNC(=O)Nc2nnc([C@H]3C[C@H](O)[C@@H](CO)O3)s2)cc1 | -0.0573% | –
24 | CN1CCCCCC1C(=O)NCCN1Cc2ccccc2OC(c2ccsc2)C1 (configuration not stated) | -0.383% | –

Row | Compound | activation (PINK1 increase) | Potency
25 | Cc1ccc2c(C)nc(N3CCCC(C(=O)NC(C)(C)CO)C3)nc2c1 (configuration not stated) | -0.708% | –
26 | Cc1cc(C)cc(CN2CCc3nnc(C(NS(C)(=O)=O)C(C)C)n3CC2)c1 (configuration not stated) | -0.82% | –
27 | CN(C)c1ccc(/C=C/c2sc3ccccc3[n+]2C)cc1 | – | 44.7 µM (active)
28 | CCc1ccc2c(c1)cc(CN(C(=S)Nc1ccccc1Cl)C1CC1)c1nnnn12 | – | 12.6 µM (active)
29 | O=C(CNS(=O)(=O)c1ccc2ccccc2c1)Nc1ccc(F)c(F)c1F | 6.76% | –
30 | CC1(C)Cc2ccccc2-c2c[nH]c(=O)n21 | -0.443% | –
31 | CC1(C(=O)NCCc2c[nH]c3ccccc23)C=CC2(CCCCC2)N1C(=O)c1ccccc1 (configuration not stated) | -0.269% | –
32 | COc1ccc(CN2CCOc3c(cc(-c4ncc(C(F)(F)F)cc4Cl)cc3OCC3CCCO3)C2)c(O)c1 (configuration not stated) | 0.559% | –
33 | Cc1cc(C(=O)NCC2Cc3cccc(-c4cncnc4)c3O2)c(C)o1 (configuration not stated) | 0.573% | –
34 | Cc1c(C(=O)NCC2CCCN(C)C2)cnn1-c1nccc(-c2ccco2)n1 (configuration not stated) | 0.569% | –
35 | CC(=O)c1ccc(NC(=O)CSc2nnc(NC(=O)Nc3ccccc3)s2)cc1 | -0.057% | –
36 | Cc1cnc(C(=O)N2CCOc3ccc(CN4CCCC(C(=O)c5cccnc5)C4)cc3C2)[nH]1 (configuration not stated) | -0.535% | –
37 | CCc1noc(C)c1C(=O)NCCN1Cc2cc(OC)ccc2OC(CC)C1 (configuration not stated) | -0.237% | –
38 | C(=Nc1ccc(/C=C/c2ccnc3ccccc23)cc1)c1cc2c3c(c1)CCCN3CCC2 | -0.851% | –
39 | C/C=C/NNC(=O)Cc1ccc(OC)cc1 | 7.35% | –
40 | Cc1nc2cnc(N3CCNCC3)nc2n(Cc2ccc(F)cc2)c1=O | -0.606% | –
41 | Nc1ccc(/C=C/c2ccnc3ccccc23)c([N+](=O)[O-])c1 | 13.3% | –
42 | COc1ccc(S(=O)(=O)N2CCC(C(=O)NCc3ccco3)CC2)cc1C | -0.254% | –
43 | CN1CCN(c2ncc3nc(-c4ccc(Cl)cc4)c(=O)n(-c4ccccc4)c3n2)CC1 | 3.94% | –
44 | COc1cccc(C(=O)Nc2ccc3oc(-c4ccc5ccccc5c4)nc3c2)c1 | -0.987% | –
45 | CCCc1cc(=S)n2c([nH]c3ccccc32)c1C#N | – | 28.2 µM (active)
46 | CCC1CN(CCNC(=O)c2cccnc2C)Cc2cc(OC)ccc2O1 (configuration not stated) | -0.526% | –
47 | O=C1CCN(Cc2ccc(-c3ccccc3)cc2)CCN1Cc1ccccn1 | 0.935% | –
